From PubChem BioAssay
Shown is part of a subset that was picked to be rich in hits.
Cruzain inh noDet = blocks cruzain activity in detergent-free assay; P25779; purified cruzain, Z-FR-AMC fluorescence, no detergent; Potency, µM, usual class: inhibitors; hit rate 2.3% among 200,000; AID 1476; active = well fitted curve in the direction sought with a large enough effect; inconclusive = small, poorly fitted or top-dose-only effect, or another doubt; inactive = no such curve, though single readings can be large; an effect the other way counts as inactive or inconclusive; note: nearly all actives have a fitted effect of over 40% in size
Target sequence (P25779 123-467 limits assumed): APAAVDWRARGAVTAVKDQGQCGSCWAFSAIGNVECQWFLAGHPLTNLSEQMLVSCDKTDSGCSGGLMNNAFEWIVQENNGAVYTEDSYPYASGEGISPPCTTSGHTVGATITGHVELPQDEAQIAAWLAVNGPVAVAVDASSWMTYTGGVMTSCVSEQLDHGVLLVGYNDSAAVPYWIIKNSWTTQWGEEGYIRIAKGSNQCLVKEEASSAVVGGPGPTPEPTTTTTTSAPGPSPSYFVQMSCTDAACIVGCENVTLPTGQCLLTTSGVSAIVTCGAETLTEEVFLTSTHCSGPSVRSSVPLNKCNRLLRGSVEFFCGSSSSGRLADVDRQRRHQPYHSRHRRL
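Purified cruzain at 1.5 nM, pre-incubated 15 min with compound at room temperature in 100 mM sodium acetate pH 5.5, 5 mM DTT, 0.00005% Triton X-100. Reaction started with 2 uM Z-FR-AMC; AMC fluorescence increase over 60 s gives rate.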
Cruzain inh Det = inhibitors of Trypanosoma cruzi cruzain with detergent. P25779. purified cruzain, Z-FR-AMC fluorescence, 0.01% Triton. Potency, µM, usual class: inhibitors. hit rate 0.43% among 200,000. AID 1478; active = well fitted curve in the direction sought with a large enough effect; inconclusive = small, poorly fitted or top-dose-only effect, or another doubt; inactive = no such curve, though single readings can be large; an effect the other way counts as inactive or inconclusive; note: nearly all actives have a fitted effect of over 40% in size
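Read-out: AMC fluorescence (360 nm excitation, 450 nm emission), four reads over 2 min, first-to-third difference used. Conditions: cruzain 1.5 nM, Z-FR-AMC 2 uM, pH 5.5 acetate, 5 mM DTT, 0.01% Triton X-100.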
NS1 function inh = influenza NS1 inhibition; Potency, µM (doses to about 46.1 µM); hit rate 0.4% among 270,000; AID 2326; note: actives are rising curves; nearly all actives have a fitted effect of over 50% in size
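OD600 was taken as the measure of yeast growth restored by compound in an NS1-expressing S. cerevisiae strain. Cells had been washed out of glucose medium and diluted 1:100 into galactose -URA medium, pH 6.0.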
Flu NS1 inh = validation of influenza NS1 protein function inhibitors. shares compounds with NS1 function inh. influenza NS1 function cell assay, 15-point titration. activity change, negative = inhibition, % at 32.9 µM. 1,400 tested, under 10 active
PR8 titer = reduces influenza A/PR/8/34 replication in MDCK cells. virus titer (log TCID50), log10 TCID50 at 5 µM. AID 504647. shares compounds with NS1 function inh. MDCK infected influenza A/PR/8/34, virus titer TCID50; stronger effect = lower value. hit rate 30% among 95; call rule not given here
Of the large screens only hits and unclear results are named; the others gave an inactive call (follow-up assays come after a bar, where shown); ! = repeats disagree. Unless noted, calls come from the whole dose curve.

CC(C)=NOc1cc(NC(=O)CCl)cc([N+](=O)[O-])c1	none
COc1ccc(C2C(C#N)=C(N)N(c3cccnc3)C3=C2C(=O)CC(C)(C)C3)cc1OC (stereo unspecified)	none (no result: NS1 function inh)
CCOc1ccc(C(=O)NC(=S)Nc2ccc(NC(=O)CC)cc2)cc1[N+](=O)[O-]	Cruzain inh noDet inconclusive
Cc1ccc(C(=O)NCCSCc2ccccc2)cc1[N+](=O)[O-]	none
COc1cccc(C(=O)NC(C)CCc2ccccc2)c1 (stereo unspecified)	none (no result: Cruzain inh noDet, Cruzain inh Det)
Cc1ccc2nc(-c3ccc(NS(=O)(=O)c4c(C)n(C)c(=O)n(C)c4=O)cc3)sc2c1	NS1 function inh 7.9µM (no result: Cruzain inh noDet, Cruzain inh Det) | Flu NS1 inh inactive
CC(C)(C)C(=O)Nc1ccc2c(c1)-c1cc(NC(=O)C(C)(C)C)ccc1C2	Cruzain inh noDet inconclusive
COc1ccc(Cl)cc1N/C(N)=N/c1nc(CSc2ccc(C)cc2)cc(=O)[nH]1	Cruzain inh noDet inconclusive
CC(NC(=O)CSc1n[nH]c(-c2ccccc2)n1)c1nc2ccccc2n1C (stereo unspecified)	none (no result: NS1 function inh)
S=c1[nH]cc(-c2ccccc2)n1-c1cccc(Cl)c1	none
O=C(CCc1ccc(O)cc1)c1c(O)cc(O)cc1O	NS1 function inh 13µM! | Flu NS1 inh inactive
COc1cccc(-c2nc(N3CCC(C)CC3)c3ccccc3n2)c1O	NS1 function inh 20µM | Flu NS1 inh inactive
COC(=O)C1=C(C)NC2=C(C(=O)CCC2)C1c1cccs1 (stereo unspecified)	NS1 function inh inconclusive
COC(=O)CC1SC(=O)NC1=Nc1ccccc1 (stereo unspecified)	none
CCOC(=O)c1c(NC(=O)C2c3ccccc3Oc3ccccc32)sc(C(N)=O)c1C	none
COC(=O)c1c(-c2cccs2)csc1NC(=O)c1ccc(Br)cc1	none (no result: NS1 function inh)
COc1ccc(NC(=O)CCNS(=O)(=O)c2cc(Br)ccc2Br)cc1S(N)(=O)=O	none (no result: Cruzain inh noDet, Cruzain inh Det)
Cc1c(NC(=O)C(C)OC(=O)c2cc(-c3cccc4ccccc34)nc3ccccc23)c(=O)n(-c2ccccc2)n1C (stereo unspecified)	Cruzain inh noDet inconclusive, NS1 function inh 11µM | Flu NS1 inh inactive
CC(C)=C1C2CCC1C(C(=O)Nc1cc(C)cc(C)c1)C2C(=O)O (stereo unspecified)	none (no result: Cruzain inh noDet, Cruzain inh Det)
COC(=O)C1=C(C)NC2=C(C(=O)CCC2)C1c1cn(Cc2ccc(Cl)cc2Cl)nc1-c1ccccc1 (stereo unspecified)	NS1 function inh 13µM | Flu NS1 inh inactive
CCOC(=O)c1cccc(NC(=O)CC2C(=O)N(c3ccc(F)cc3)C(=O)N2C(C)C)c1 (stereo unspecified)	none (no result: NS1 function inh)
CCOC(=O)COc1c(OC)cc(Cl)cc1C1Nc2ccccc2C(=O)N1c1ccc(F)cc1 (stereo unspecified)	NS1 function inh 13µM | Flu NS1 inh inactive
COc1ccc(N2C(N)=C(C#N)C(c3cccnc3)C3=C2CC(C)(C)CC3=O)cc1 (stereo unspecified)	NS1 function inh inconclusive | Flu NS1 inh inactive
CCOC(=O)C1=C(C)NC2=C(C(=O)CCC2)C1c1cn(Cc2ccc(Cl)cc2Cl)nc1-c1ccccc1 (stereo unspecified)	NS1 function inh inconclusive | Flu NS1 inh inactive | PR8 titer inactive
COc1cccc(-n2nnc3c(=O)n(Cc4ccccc4F)cnc32)c1	none
Cc1ccc(S(=O)(=O)Nc2ccccc2C(=O)OC(C)C(=O)Nc2ccc3ccccc3c2)cc1[N+](=O)[O-] (stereo unspecified)	Cruzain inh noDet 7.9µM, NS1 function inh 4.5µM | Flu NS1 inh inactive
Cc1c(NC(=O)c2ccccc2)cc(C(C)C)c(O)c1S(=O)(=O)c1ccc(Cl)cc1	Cruzain inh noDet inconclusive (no result: NS1 function inh)
CCN(CC)S(=O)(=O)c1cccc(NC(=O)CNc2cccc(S(=O)(=O)N3CCCC3)c2)c1	none (no result: Cruzain inh noDet, Cruzain inh Det)
CCN1CCN(C(=O)CCS(=O)(=O)c2cc3c(cc2Cl)NC(=O)CO3)CC1	none (no result: Cruzain inh noDet, Cruzain inh Det)
O=C(NCCc1ccccc1)N1c2ccccc2Sc2ccccc21	none
O=C(CCN1CCCCO1)N1CCCC(Nc2ccc(F)c(F)c2)C1 (stereo unspecified)	none (no result: Cruzain inh noDet, Cruzain inh Det)
CC(C)Cn1c(O)c(/C=C2\C=NN=C2c2ccccc2)sc1=S	none
COc1cc(/C=N\Nc2nc3ccccc3[nH]2)cc(OC)c1OC	NS1 function inh 2.8µM | Flu NS1 inh inactive
Cc1ccc(NC(=O)CC2SC(=O)NC2=O)cc1 (stereo unspecified)	NS1 function inh 6.3µM | Flu NS1 inh inactive
Cc1ccccc1NC(=O)C1c2cccc[n+]2CC(=O)N1c1c(C)cccc1C (stereo unspecified)	none
CSc1ccc(C(c2c(C)[nH][nH]c2=O)c2c(C)[nH][nH]c2=O)cc1	NS1 function inh 3.2µM (no result: Cruzain inh noDet, Cruzain inh Det) | Flu NS1 inh inconclusive
COc1ccccc1NS(=O)(=O)NC(=O)c1cn(C)c2ccccc12	none (no result: Cruzain inh noDet, Cruzain inh Det)
COc1ccc(-c2nn(-c3ccccc3)cc2/C=N/NC(=O)c2cccc(S(=O)(=O)Nc3ccccc3OC)c2)cc1	Cruzain inh noDet 10µM, NS1 function inh 10µM | Flu NS1 inh inactive
NC(Cc1cc(O)c(O)cc1O)C(=O)O (stereo unspecified)	Cruzain inh Det inconclusive, NS1 function inh 8.9µM | Flu NS1 inh inactive
O=C(CC(=O)Nc1ccccc1C(F)(F)F)Nc1ccccc1C(F)(F)F	none (no result: Cruzain inh noDet, Cruzain inh Det)
CCOc1ccc(NC(=O)c2cccnc2C(=O)O)cc1	NS1 function inh 4.5µM | Flu NS1 inh inactive
CCOC(=O)c1c(NC(=O)CSC(=S)N(C)C)sc(C)c1C	none
Cc1ccc(C)n1NC(=O)c1ccc(O)cc1	NS1 function inh 11µM | Flu NS1 inh inactive
O=[N+]([O-])c1ccc(S(=O)(=O)Cc2ccccc2)c([N+](=O)[O-])c1	none
CCOC(=O)c1sc(NC(=O)CSc2nnnn2-c2ccccc2)c(C(=O)OCC)c1C	none
Cc1ccc(S(=O)(=O)N2CC(=NO)C2)cc1	NS1 function inh 6.3µM | Flu NS1 inh inactive
N#Cc1ccc(CSc2nnc(NC(=O)C3CCCO3)s2)cc1 (stereo unspecified)	none
C=CCn1c(-c2ccccc2)c[nH]c1=S	NS1 function inh inconclusive
COc1ccc(NS(=O)(=O)c2cccc(N/C(=N\S(=O)(=O)c3ccccc3)c3ccc(F)cc3)c2)cc1	NS1 function inh 11µM | Flu NS1 inh inactive
Cc1cc(S(=O)(=O)Nc2ccc3oc4c(c3c2)CCCC4)ccc1Cl	none (no result: NS1 function inh)
Cc1ccc2c(c1)NCC(C(=O)NC1CCCCC1)O2 (stereo unspecified)	NS1 function inh 7.9µM | Flu NS1 inh inactive
COc1ccc(C2NC(C(=O)O)Cc3c2[nH]c2ccccc32)cc1OC (stereo unspecified)	NS1 function inh inconclusive | Flu NS1 inh inactive
O=C1c2ccccc2C(=O)C12OC2c1ccc(Cl)cc1 (stereo unspecified)	none
Cc1ccc2c(CC(=O)N3CCc4ccccc43)coc2c1	none
O=[N+]([O-])c1ccccc1-c1ccc(/C=N/n2cnnc2)o1	none
CCOC(=O)Cn1c(=N)n(CCOc2ccc3ccccc3c2)c2ccccc21	Cruzain inh noDet inconclusive
CCOc1ccc(NC(=O)N2CCN(S(=O)(=O)c3ccc4c(ccn4C)c3)CC2)cc1	none (no result: NS1 function inh)
Cc1cccc(N=C2NC(=O)S/C2=C\c2ccco2)c1	Cruzain inh noDet inconclusive
